Reference: PubChem BioAssay
The other results are listed elsewhere or left out. Calls of active or inactive are those of the source.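 The calls were made as follows, unless noted: active = mean inhibition above 46.68%, the untreated control wells mean plus 3 SD; inactive = the rest.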

Tests used:
[1] = biological target: Nuclear receptor coactivator 3 (Homo sapiens) (UniProt Q9Y6Q9); assay: NCOA3 GAL4-fusion reporter inhibition – cell-based, luminescence, quadruplicate, confirmation (AID 588792;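 active = mean inhibition over 43.08%, the solvent-only control mean plus 3 SD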;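 also: 0% = DMSO treated cells and 100% = gossypol at 36 µM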); conditions: HEK293 GAL4-SRC3 luciferase reporter, at 3.6 µM, hits give high values
[2] = tested on: transactivating tegument protein VP16 (Human herpesvirus 1), Gal4-VP16 luciferase reporter; assay: repression of VP16-driven luciferase reporter – cell-based, luminescence, high throughput, counter-screen for SRC3 inhibitor project (AID 588794; in the data active = inhibition above about 30%); conditions: mammalian cells, at 3.6 µM, hits give high values
[3] = biological target: Nuclear receptor coactivator 1 (Homo sapiens) (UniProt Q15788); assay: NCOA1 GAL4-fusion reporter inhibition – cell-based, luminescence, quadruplicate, confirmation (AID 588820); conditions: HEK293 GAL4-SRC1 luciferase reporter, at 3.6 µM, hits give high values;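 also: 0% = DMSO wells and 100% = gossypol 36 µM treated wells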
[4] = repression of VP16-driven luciferase reporter – cell-based, luminescence, high throughput, counter-screen for SRC1 inhibitor project (AID 588824; in the data active = inhibition above about 25%); conditions: cell-based VP16 transactivation luciferase luminescence; at 3.6 µM; hits give high values
[5] = StAR promoter reporter inhibitors, counter-screen for LRH-1 inverse agonist project, cell-based, luminescence, high throughput (AID 651611; in the data active = inhibition above about 28%); conditions: StAR promoter luciferase reporter counterscreen, at 3.6 µM, hits give high values
[6] = biological target: Nuclear receptor subfamily 5 group A member 2 (Homo sapiens) (UniProt O00482); assay: NR5A2 activity suppression in reporter cells – cell-based, luminescence, confirmation (AID 651613; in the data active = inhibition above about 42%;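 also: HEK293T cells co-transfected with LRH-1 and StAR promoter luciferase reporter; 0% = vehicle wells and 100% = parental cells lacking receptor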); conditions: cell-based LRH-1 luciferase reporter, inverse agonism; at 3.6 µM; hits give high values
[7] = biological target: Steroidogenic factor 1 (Homo sapiens) (UniProt Q13285); assay: inverse agonism at SF1 nuclear receptor – cell-based, luminescence, high throughput, counter-screen for LRH-1 inverse agonist project (AID 651614; in the data active = inhibition above about 44%;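 also: cells cotransfected with StAR promoter reporter and SF1 expression vector; 0% = vehicle on cells with receptor and 100% = vehicle on cells lacking receptor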); conditions: cell-based SF1 luciferase reporter, at 3.6 µM, hits give high values
[8] = compounds suppressing VP16-driven luciferase signal – cell-based, luminescence, high throughput, counter-screen for LRH-1 inverse agonist project (AID 651615; in the data active = inhibition above about 33%); conditions: Gal4-VP16 luciferase reporter cells, at 3.6 µM, hits give high values
[9] = biological target: Photoreceptor-specific nuclear receptor (Homo sapiens) (UniProt Q9Y5X4); assay: retest of NR2E3-NCOR disrupting agonists – cell-based, luminescence, CHO-S two-hybrid, confirmation (AID 624378;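 active = average inhibition above a cutoff equal to the mean inhibition of all tested compounds plus one SD, cut at about 70% in these data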;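 also: 0% = DMSO in NR2E3 cells and 100% = DMSO in cells lacking NR2E3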); conditions: CHO-S mammalian two-hybrid NR2E3-NCOR, luciferase luminescence; at 3.98 µM; hits give high values
[10] = nonselective effects on VP16 transactivation – cell-based, luminescence, CHO-S, high throughput, counter-screen for NR2E3 agonist project, confirmation (AID 624379;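 active = mean inhibition above a cutoff equal to the average over all tested compounds plus one standard deviation, cut at about 70% in these data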;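 also: 0% = DMSO with VP16-transfected cells and 100% = DMSO with cells lacking VP16; higher means less reporter light so more repression of VP16 activity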); conditions: CHO-S GAL4-VP16 luciferase reporter, at 3.98 µM, hits give high values
[11] = tested on: transactivating tegument protein VP16 (Human herpesvirus 1); assay: compounds suppressing VP16-driven luciferase signal – cell-based, luminescence, single concentration, counter-screen for SRC2 inhibitor project (AID 652007; in the data active = inhibition above about 36%); conditions: cell-based VP16 transactivation luciferase reporter, at 8.9 µM, hits give high values
[12] = biological target: Nuclear receptor coactivator 2 (Homo sapiens) (UniProt Q15596); assay: inhibition of GAL4-SRC2 driven luciferase expression – cell-based, luminescence, HEK293, triplicate, confirmation (AID 652008;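 active = mean inhibition above 46.5%, the solvent-only control mean plus 3 SD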;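 also: 0% = DMSO-treated cells and 100% = Gossypol at 36 µM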); conditions: HEK293 GAL4-SRC2 luciferase reporter, at 8.9 µM, hits give high values
[13] = VP16-driven transactivation reporter suppression – cell-based, luminescence, HEK293, counter-screen for COUP-TFII antagonist project (AID 687007; in the data active = inhibition above about 13%); conditions: HEK293 Gal4-VP16 luciferase reporter, at 8.5 µM, hits give high values
[14] = biological target: COUP transcription factor 2 (Homo sapiens) (UniProt P24468); assay: retest of COUP-TFII reporter suppressors – cell-based, luciferase reporter, HEK293, triplicate, confirmation (AID 687008;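 active = mean inhibition over three repeats above a set limit taken from the earlier primary screen, cut at about 38% in these data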;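 also: 100% = cells given the luciferase reporter alone without the COUP-TF2 vector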); conditions: HEK293 NGFI-A luciferase reporter, luminescence; at 8.5 µM; hits give high values

Measured: inhibition

Chain of Nuclear receptor coactivator 1 (Homo sapiens) (Q15788 whole entry, looked up, the tested form may be a part): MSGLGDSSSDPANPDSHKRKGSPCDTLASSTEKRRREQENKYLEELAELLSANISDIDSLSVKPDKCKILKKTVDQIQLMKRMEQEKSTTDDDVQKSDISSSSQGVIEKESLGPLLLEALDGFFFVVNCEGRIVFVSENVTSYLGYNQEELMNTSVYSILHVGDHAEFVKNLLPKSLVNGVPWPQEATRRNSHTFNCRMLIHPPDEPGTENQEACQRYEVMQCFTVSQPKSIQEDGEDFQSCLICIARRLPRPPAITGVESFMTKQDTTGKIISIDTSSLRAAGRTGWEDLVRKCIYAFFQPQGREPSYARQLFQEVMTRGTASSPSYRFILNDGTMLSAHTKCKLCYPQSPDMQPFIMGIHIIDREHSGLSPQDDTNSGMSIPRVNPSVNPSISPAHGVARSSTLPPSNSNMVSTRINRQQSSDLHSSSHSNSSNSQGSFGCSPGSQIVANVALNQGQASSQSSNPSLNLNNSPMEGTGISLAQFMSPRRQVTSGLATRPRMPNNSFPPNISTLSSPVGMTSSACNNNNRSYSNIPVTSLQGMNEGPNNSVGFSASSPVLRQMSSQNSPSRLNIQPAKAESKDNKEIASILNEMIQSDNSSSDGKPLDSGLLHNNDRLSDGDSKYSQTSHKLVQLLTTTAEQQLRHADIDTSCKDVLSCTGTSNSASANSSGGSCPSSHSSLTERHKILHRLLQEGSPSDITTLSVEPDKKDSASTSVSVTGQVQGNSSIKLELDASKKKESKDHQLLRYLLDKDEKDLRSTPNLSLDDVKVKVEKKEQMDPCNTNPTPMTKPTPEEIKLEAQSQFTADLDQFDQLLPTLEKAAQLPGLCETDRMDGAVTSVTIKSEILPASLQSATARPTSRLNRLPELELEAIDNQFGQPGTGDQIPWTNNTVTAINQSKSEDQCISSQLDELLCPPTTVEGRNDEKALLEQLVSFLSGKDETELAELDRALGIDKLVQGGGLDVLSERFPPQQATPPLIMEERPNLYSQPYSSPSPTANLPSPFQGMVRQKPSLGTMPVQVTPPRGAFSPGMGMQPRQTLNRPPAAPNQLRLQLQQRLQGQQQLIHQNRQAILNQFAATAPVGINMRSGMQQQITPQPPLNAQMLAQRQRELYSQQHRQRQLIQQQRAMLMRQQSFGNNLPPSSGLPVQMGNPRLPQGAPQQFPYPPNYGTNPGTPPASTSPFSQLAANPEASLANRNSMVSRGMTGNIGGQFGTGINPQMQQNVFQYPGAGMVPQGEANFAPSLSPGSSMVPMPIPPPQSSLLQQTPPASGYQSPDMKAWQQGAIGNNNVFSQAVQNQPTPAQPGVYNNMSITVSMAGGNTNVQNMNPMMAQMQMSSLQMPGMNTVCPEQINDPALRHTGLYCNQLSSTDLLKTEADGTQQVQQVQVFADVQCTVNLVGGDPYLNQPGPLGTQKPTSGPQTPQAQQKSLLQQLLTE
Chain of Nuclear receptor subfamily 5 group A member 2 (Homo sapiens) (O00482 whole entry, looked up): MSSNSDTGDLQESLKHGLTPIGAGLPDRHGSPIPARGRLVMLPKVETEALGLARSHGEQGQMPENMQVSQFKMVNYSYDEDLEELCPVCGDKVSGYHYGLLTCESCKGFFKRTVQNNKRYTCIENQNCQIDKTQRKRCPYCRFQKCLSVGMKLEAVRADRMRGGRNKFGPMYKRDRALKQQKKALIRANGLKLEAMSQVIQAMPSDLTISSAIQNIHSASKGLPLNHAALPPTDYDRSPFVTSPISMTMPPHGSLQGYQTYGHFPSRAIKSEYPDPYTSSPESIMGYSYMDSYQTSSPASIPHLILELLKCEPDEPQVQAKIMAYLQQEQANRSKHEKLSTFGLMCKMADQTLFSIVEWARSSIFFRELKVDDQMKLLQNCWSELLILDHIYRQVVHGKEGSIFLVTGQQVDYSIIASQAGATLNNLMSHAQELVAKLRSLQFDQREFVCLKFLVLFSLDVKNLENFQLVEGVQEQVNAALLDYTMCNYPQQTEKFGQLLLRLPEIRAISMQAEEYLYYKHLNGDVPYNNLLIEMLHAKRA
Chain of Nuclear receptor coactivator 3 (Homo sapiens) (Q9Y6Q9 whole entry, looked up, the tested form may be a part): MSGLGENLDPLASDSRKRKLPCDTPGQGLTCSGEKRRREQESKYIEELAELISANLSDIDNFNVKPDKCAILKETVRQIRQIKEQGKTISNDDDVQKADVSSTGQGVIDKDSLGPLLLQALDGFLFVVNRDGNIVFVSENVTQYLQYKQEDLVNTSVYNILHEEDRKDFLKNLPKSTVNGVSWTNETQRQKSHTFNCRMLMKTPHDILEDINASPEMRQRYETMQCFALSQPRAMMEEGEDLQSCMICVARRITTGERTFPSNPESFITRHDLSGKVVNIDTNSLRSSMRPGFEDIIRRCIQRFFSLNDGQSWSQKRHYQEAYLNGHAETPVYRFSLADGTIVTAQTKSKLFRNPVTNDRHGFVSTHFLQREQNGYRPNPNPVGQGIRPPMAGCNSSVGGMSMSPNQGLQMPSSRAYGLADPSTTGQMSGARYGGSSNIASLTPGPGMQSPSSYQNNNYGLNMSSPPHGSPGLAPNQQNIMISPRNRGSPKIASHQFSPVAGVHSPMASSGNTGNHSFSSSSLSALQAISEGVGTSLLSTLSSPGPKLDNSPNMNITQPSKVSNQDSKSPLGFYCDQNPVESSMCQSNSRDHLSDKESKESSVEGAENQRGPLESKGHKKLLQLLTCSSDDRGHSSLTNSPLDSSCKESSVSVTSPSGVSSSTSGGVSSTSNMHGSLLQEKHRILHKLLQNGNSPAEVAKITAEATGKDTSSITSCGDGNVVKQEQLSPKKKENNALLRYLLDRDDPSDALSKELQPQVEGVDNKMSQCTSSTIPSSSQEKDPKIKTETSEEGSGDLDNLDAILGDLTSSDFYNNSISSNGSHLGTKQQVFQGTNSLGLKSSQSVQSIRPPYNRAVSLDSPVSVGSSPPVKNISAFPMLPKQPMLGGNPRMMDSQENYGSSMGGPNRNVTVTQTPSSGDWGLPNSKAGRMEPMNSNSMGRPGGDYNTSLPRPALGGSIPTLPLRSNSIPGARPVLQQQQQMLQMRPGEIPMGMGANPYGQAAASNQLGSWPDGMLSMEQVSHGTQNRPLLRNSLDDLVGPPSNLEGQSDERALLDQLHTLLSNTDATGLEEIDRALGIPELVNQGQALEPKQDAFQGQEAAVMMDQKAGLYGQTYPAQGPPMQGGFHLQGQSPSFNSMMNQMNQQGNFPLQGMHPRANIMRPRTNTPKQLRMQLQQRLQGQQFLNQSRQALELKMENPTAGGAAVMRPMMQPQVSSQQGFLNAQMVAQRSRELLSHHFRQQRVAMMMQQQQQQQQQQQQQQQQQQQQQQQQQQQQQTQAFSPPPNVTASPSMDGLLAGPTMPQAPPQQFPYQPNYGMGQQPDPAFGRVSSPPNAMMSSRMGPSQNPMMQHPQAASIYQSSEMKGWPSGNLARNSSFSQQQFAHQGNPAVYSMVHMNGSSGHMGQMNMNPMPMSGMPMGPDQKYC
Chain of Steroidogenic factor 1 (Homo sapiens) (Q13285 whole entry, looked up, the tested form may be a part): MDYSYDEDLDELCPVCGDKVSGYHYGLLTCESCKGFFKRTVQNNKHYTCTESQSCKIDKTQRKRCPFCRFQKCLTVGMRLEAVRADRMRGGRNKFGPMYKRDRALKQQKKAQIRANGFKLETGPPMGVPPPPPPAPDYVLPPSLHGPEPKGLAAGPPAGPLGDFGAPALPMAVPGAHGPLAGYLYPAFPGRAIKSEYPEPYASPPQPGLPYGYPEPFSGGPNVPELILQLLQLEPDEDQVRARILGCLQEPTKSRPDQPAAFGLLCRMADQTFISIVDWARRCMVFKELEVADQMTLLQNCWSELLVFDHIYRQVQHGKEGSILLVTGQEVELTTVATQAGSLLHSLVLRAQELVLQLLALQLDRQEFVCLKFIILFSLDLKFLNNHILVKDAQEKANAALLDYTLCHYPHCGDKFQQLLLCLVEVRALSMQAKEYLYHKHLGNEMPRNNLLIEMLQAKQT
Chain of Photoreceptor-specific nuclear receptor (Homo sapiens) (Q9Y5X4 whole entry, looked up): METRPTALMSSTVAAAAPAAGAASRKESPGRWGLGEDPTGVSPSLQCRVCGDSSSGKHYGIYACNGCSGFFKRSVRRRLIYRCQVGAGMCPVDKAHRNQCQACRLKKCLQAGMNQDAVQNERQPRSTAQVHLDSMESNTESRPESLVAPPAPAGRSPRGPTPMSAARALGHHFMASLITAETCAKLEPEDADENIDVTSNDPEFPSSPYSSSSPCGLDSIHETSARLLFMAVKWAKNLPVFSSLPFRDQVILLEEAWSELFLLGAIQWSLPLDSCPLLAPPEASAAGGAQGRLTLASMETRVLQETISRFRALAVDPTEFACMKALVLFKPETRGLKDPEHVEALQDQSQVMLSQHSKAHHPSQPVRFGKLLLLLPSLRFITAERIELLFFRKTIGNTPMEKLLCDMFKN
Chain of COUP transcription factor 2 (Homo sapiens) (P24468 whole entry, looked up): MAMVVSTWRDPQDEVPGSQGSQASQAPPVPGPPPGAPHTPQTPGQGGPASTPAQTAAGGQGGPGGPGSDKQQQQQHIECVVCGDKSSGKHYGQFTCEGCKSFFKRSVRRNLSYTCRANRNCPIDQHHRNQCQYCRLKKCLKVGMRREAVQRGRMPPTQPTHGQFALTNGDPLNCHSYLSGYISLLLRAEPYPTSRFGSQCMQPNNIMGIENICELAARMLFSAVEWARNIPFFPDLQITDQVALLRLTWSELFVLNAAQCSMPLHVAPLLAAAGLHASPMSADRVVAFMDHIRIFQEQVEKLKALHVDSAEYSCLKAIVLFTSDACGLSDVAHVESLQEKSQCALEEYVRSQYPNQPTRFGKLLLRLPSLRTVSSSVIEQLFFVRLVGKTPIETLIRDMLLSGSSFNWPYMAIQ

CCN(CC)S(=O)(=O)c1ccc(/C=C/C(=O)Nc2ccc(F)c(F)c2F)cc1
active: [2] 30.7% | [4] 28.7%
inactive: [1] -25.9% | [3] 3.76%

COCCn1c(C)cc(C(=O)COC(=O)c2ccccc2Br)c1C
inactive: [3] 46.2% | [6] -4.05% | [8] 16.6%
active: [1] 71.7% | [2] 57% | [4] 36.7% | [5] 57.1% | [7] 50.9%

CCC1(O)C(=O)OCc2c1cc1n(c2=O)Cc2cc3c(N)cccc3nc2-1 (configuration not stated)
active: [1] 89.6% | [2] 77.9% | [3] 54.4% | [4] 71.3% | [5] 83.6% | [6] 104% | [7] 92.1% | [8] 79.6%

C=CCn1c(C)cc(C(=O)CN2C(=O)c3ccccc3S2(=O)=O)c1C
active: [1] 89.7% | [2] 74.1% | [3] 77.3% | [4] 72.7% | [5] 89% | [6] 91.1% | [7] 90.7% | [8] 83.8%

O=C(NC(NC(=S)N1CCOCC1)C(Cl)(Cl)Cl)c1ccc(Cl)cc1 (configuration not stated)
active: [5] 47.4% | [6] 53.2% | [7] 50.2%
inactive: [1] 30.4% | [2] 18.7% | [3] 23% | [4] 15% | [8] 20.3%

O=C1C(Nc2ccc(O)cc2)=C/C(=N/S(=O)(=O)c2cccs2)c2ccccc21
inactive: [3] 29.5%
active: [1] 85.2% | [2] 72% | [4] 68% | [5] 79.7% | [6] 101% | [7] 87.6% | [8] 95.2%

CCCCCCn1c2c(c(=N)c3c1CCC3)CCC2
active: [1] 61.3% | [2] 76.9% | [3] 55.4% | [4] 76.4% | [5] 68.7% | [6] 110% | [7] 91.7% | [8] 93.6%

Cc1oc2c(F)c(F)c(F)c(F)c2c1S(=O)(=O)Nc1cccc(C(F)(F)F)c1
active: [9] 100% | [10] 93.3%
inactive: [1] -6.6% | [2] 11.6% | [3] 12.8% | [4] 4.85%

CN(C)c1ccc(/C=C/c2ccc3c4ccccc4ccc3[n+]2-c2ccccc2)cc1
active: [1] 70.9% | [2] 82.3% | [3] 50.2% | [4] 79.4% | [5] 71.9% | [6] 104% | [7] 92.5% | [8] 83%

O=C(N/N=C/c1sc(N2CCOCC2)nc1-c1ccccc1)c1cccc(S(=O)(=O)N2CCOCC2)c1
inactive: [1] 38.1% | [3] 43.6%
active: [2] 46.1% | [4] 61.9% | [5] 69.9% | [6] 100% | [7] 85.7% | [8] 87.4%

Cc1cc(C)nc(SCC(=O)Nc2ccnc3ccccc23)n1
inactive: [1] 12.2% | [3] -7.31%
active: [2] 36.5% | [4] 31.7%

OCCCNc1nccc(-c2cc(Nc3cccc(Cl)c3)ncn2)n1
inactive: [13] 6.3% | [14] 31.2%
active: [1] 95% | [2] 95.2% | [3] 83.5% | [4] 95.1% | [9] 100% | [10] 93.9% | [5] 88.5% | [6] 108% | [7] 96.5% | [8] 93.2% | [11] 57.9% | [12] 49.7%

COCCn1c(C)cc(C2=NNC(=Nc3ccccc3)SC2)c1C
inactive: [1] -62.4% | [2] -40.8% | [3] -119% | [4] -64% | [5] -73.4% | [6] -77.6% | [7] -67.8% | [8] -136%

COc1ccc(Cn2c(-c3ccc(C)cc3)c[n+]3ccccc23)cc1
inactive: [1] 35.9% | [3] 19.8%
active: [2] 52.1% | [4] 54.5% | [5] 50.2% | [6] 96.1% | [7] 79.5% | [8] 74%

Cn1c(=O)c2cc(NC(=O)CCc3ccc(O)cc3)ccc2n1Cc1cccc(C(F)(F)F)c1
active: [2] 64.2% | [4] 66% | [5] 63.3% | [6] 80% | [7] 80.1% | [8] 76.9%
inactive: [1] 34.4% | [3] 38.7%

Cc1ccc(-n2c(-c3ccccc3)c[n+]3c2CCc2ccccc2-3)c(C)c1
active: [1] 61.7% | [2] 68.1% | [4] 69.4% | [5] 57.4% | [6] 107% | [7] 87.7% | [8] 91.7%
inactive: [3] 42.5%

COc1ccccc1NC(=S)NN=C(C)c1ccccn1
active: [2] 65.2% | [4] 64% | [5] 81.8% | [6] 98.4% | [7] 85.8% | [8] 70.8%
inactive: [1] 4.97% | [3] -16.5%
